In PubChem BioAssay (EPA / NIEHS):
Active and inactive are the calls of the source. How the source made its calls: active means hit-call score of the fitted dose curve at least 0.9, where 1 is the maximum; inactive means score below 0.9.

Columns and labels:
Settings in all cases: mRNA level, 48 h; actives raise or lower the signal
[1] = read-out: Heat shock 70 kDa protein 1 (HSPA1A), gene 3303; test: LTEA_HepaRG_HSPA1A: Life Technologies and Expression Analysis (LTEA) Assay for Heat shock 70 kDa protein 1 (HSPA1A) using HepaRG (AID 2283502)
In short: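 HSPA1A induction in human HepaRG liver cells is measured after 48 h of chemical treatment (100 uM maximum, 0.5% DMSO vehicle). Expression comes from qRT-PCR normalized to endogenous controls.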

[2] = read-out: Hypoxia-inducible factor 1-alpha (Homo sapiens) (UniProt Q16665); test: LTEA_HepaRG_HIF1A: Life Technologies and Expression Analysis (LTEA) Assay for Hypoxia-inducible factor 1 (HIF1A) Trancription factor using HepaRG (AID 2283503)
In short: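 HepaRG, 48 h exposure, 8-pt half-log series from 100 uM, 0.5% DMSO vehicle, duplicates. Readout: HIF1A transcript by qRT-PCR (Fluidigm array), housekeeping-normalised. Bidirectional curve fit vs DMSO baseline.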

[3] = read-out: 3-Hydroxy-3-Methylglutaryl-CoA Synthase 2 (HMGCS2), HMGCS2 (gene 3158); test: LTEA_HepaRG_HMGCS2: Life Technologies and Expression Analysis (LTEA) Assay for 3-Hydroxy-3-Methylglutaryl-CoA Synthase 2 (HMGCS2) using HepaRG (AID 2283504)
In short: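 HepaRG, plated 48 h then switched to serum-free induction media; cmpd 8-pt, max 100 uM, 1/2-log, 0.5% DMSO, n=2, 48 h. HMGCS2 mRNA by Fluidigm TaqMan qRT-PCR, ACTB/GAPDH/POLR2A norm; bidirectional fit vs DMSO.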

HGF (gene 3082) = test: LTEA_HepaRG_HGF: Life Technologies and Expression Analysis (LTEA) Assay for Hepatocyte Growth Facto (HGF) using HepaRG (AID 2283505)
In short: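 Read-out is HGF transcript level by qRT-PCR, normalized to three housekeeping genes, fitted bidirectionally against 0.5% DMSO vehicle. Human HepaRG cells received test chemicals for 48 h at up to 100 uM.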

[4] = read-out: Insulin Like Growth Factor 1 (IGF1), IGF1 (gene 3479); test: LTEA_HepaRG_IGF1: Life Technologies and Expression Analysis (LTEA) Assay for Insulin Like Growth Factor 1 (IGF1) using HepaRG (AID 2283506)
In short: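 Using human HepaRG liver cells, IGF1 transcript induction or suppression is measured 48 h after dosing across eight concentrations capped at 100 uM. Values derive from bidirectional concentration-response fitting with DMSO as baseline.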

[5] = read-out: Intercellular Adhesion Molecule 1 (ICAM1), ICAM1 (gene 3383); test: LTEA_HepaRG_ICAM1: Life Technologies and Expression Analysis (LTEA) Assay for Intercellular Adhesion Molecule 1 (ICAM1) using HepaRG (AID 2283507)
In short: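 Readout is qRT-PCR mRNA level, normalized to three housekeeping genes and fitted bidirectionally against 0.5% DMSO vehicle. Human HepaRG cultures received compound for 48 h, top concentration 100 uM with half-log dilutions.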

[6] = read-out: Insulin-like growth factor-binding protein 1 (IGFBP1), IGFBP1 (gene 3484); test: LTEA_HepaRG_IGFBP1: Life Technologies and Expression Analysis (LTEA) Assay for Insulin-like growth factor-binding protein 1 (IGFBP1) using HepaRG (AID 2283508)
In short: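 Thawed HepaRG cells are plated for 48 h, switched to serum-free induction medium, then dosed in duplicate for another 48 h (100 uM top, half-log steps). Lysates in RLT go to qRT-PCR, and gain or loss of signal is fitted relative to vehicle.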

[7] = read-out: Interleukin 6 (IL6), IL6 (gene 3569); test: LTEA_HepaRG_IL6: Life Technologies and Expression Analysis (LTEA) Assay for Interleukin 6 (IL6) using HepaRG (AID 2283509)
In short: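 Differentiated human HepaRG cells, plated 48 h then switched to serum-free induction medium, were exposed in duplicate for 48 h to eight half-log concentrations up to 100 uM in 0.5% DMSO. IL6 mRNA measured by qRT-PCR, normalized to ACTB/GAPDH/POLR2A.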

[8] = read-out: Interleukin 6 Receptor (IL6R), IL6R (gene 3570); test: LTEA_HepaRG_IL6R: Life Technologies and Expression Analysis (LTEA) Assay for Interleukin 6 Receptor (IL6R) using HepaRG (AID 2283510);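 on AC50: TaqMan qRT-PCR signal normalized to ACTB GAPDH and POLR2A housekeeping genes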
In short: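 Concentration-response in human liver HepaRG cells: eight concentrations from 100 uM downward by half-logs, 48 h exposure, 0.5% DMSO vehicle. IL6R mRNA change measured by qRT-PCR and fitted in both directions relative to vehicle.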

[9] = read-out: Potassium channel subfamily K member 1 (KCNK1), KCNK1 (gene 3775); test: LTEA_HepaRG_KCNK1: Life Technologies and Expression Analysis (LTEA) Assay for Potassium channel subfamily K member 1 (KCNK1) using HepaRG (AID 2283511)
In short: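 Differentiated human HepaRG cells in serum-free induction medium were exposed in duplicate for 48 h to 8 half-log concentrations up to 100 uM in 0.5% DMSO. KCNK1 mRNA was measured by TaqMan qRT-PCR, normalized to ACTB, GAPDH and POLR2A, and fitted bidirectionally versus DMSO.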

[10] = read-out: Keratin 19 (KRT19), KRT19 (gene 3880); test: LTEA_HepaRG_KRT19: Life Technologies and Expression Analysis (LTEA) Assay for Keratin 19 (KRT19) using HepaRG (AID 2283512)
In short: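 KRT19 transcript levels, measured by Fluidigm qRT-PCR against three housekeeping genes, are fitted for gain or loss of signal relative to DMSO. Human HepaRG cells receive test chemicals (top 100 uM, half-log steps, 0.5% DMSO) for 48 hours.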

[11] = read-out: JUN Transcription Factor, JUN (gene 3725); test: LTEA_HepaRG_JUN: Life Technologies and Expression Analysis (LTEA) Assay for JUN Transcription Factor using HepaRG (AID 2283513)
In short: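 Human HepaRG liver cells receive test chemicals in 0.5% DMSO for 48 h across an eight-point range topping at 100 uM. Expression changes in JUN are scored in both directions against the DMSO vehicle.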

[12] = read-out: Lipase C (LIPC), LIPC (gene 3990); test: LTEA_HepaRG_LIPC: Life Technologies and Expression Analysis (LTEA) Assay for Lipase C (LIPC) using HepaRG (AID 2283514)
In short: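 Differentiated human HepaRG cells in serum-free induction medium were exposed in duplicate for 48 h to eight concentrations (top 100 uM, half-log steps, 0.5% DMSO). LIPC mRNA was quantified by TaqMan qRT-PCR, normalized to ACTB, GAPDH and POLR2A, with bidirectional fitting versus DMSO.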

[13] = read-out: Lipoprotein lipase (LPL), LPL (gene 4023); test: LTEA_HepaRG_LPL: Life Technologies and Expression Analysis (LTEA) Assay for Lipoprotein lipase (LPL) using HepaRG (AID 2283515)
In short: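 Differentiated human HepaRG cells in serum-free induction medium were exposed in duplicate for 48 h to eight half-log concentrations (top 100 uM) in 0.5% DMSO. LPL mRNA was quantified by TaqMan qRT-PCR, normalized to ACTB, GAPDH and POLR2A.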

[14] = read-out: MicroRNA 122 (MIR122), gene 406906; test: LTEA_HepaRG_MIR122: Life Technologies and Expression Analysis (LTEA) Assay for MicroRNA 122 (MIR122) using HepaRG (AID 2283516); further: the transcript read is the microRNA miR-122
In short: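 HepaRG, 48 h exposure, 8-pt half-log from 100 uM, 0.5% DMSO; TaqMan qRT-PCR; bidirectional fit vs DMSO.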

[15] = read-out: matrix metalloproteinase-10 (MMP10), MMP10 (gene 4319); test: LTEA_HepaRG_MMP10: Life Technologies and Expression Analysis (LTEA) Assay for matrix metalloproteinase-10 (MMP10) using HepaRG (AID 2283517)
In short: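 HepaRG, collagen I, ~100,000 cells/well; serum-free induction medium; 48 h exposure, duplicate, 8-pt half-log to 100 uM, 0.5% DMSO. Readout: TaqMan qRT-PCR, normalized to ACTB/GAPDH/POLR2A; bidirectional fit vs DMSO.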

MYC, MYC (gene 4609) = test: LTEA_HepaRG_MYC: Life Technologies and Expression Analysis (LTEA) Assay for MYC using HepaRG (AID 2283518)
In short: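 HepaRG, ~100,000 cells/well, collagen I; 48 h plating; serum-free induction medium; 48 h dosing, duplicate, 100 uM top, half-log, 0.5% DMSO; total RNA → qRT-PCR MYC; gain/loss fit vs DMSO.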

[16] = read-out: matrix metalloproteinase-3 (MMP3), MMP3 (gene 4314); test: LTEA_HepaRG_MMP3: Life Technologies and Expression Analysis (LTEA) Assay for matrix metalloproteinase-3 (MMP3) using HepaRG (AID 2283519)
In short: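 Differentiated human HepaRG cells, plated 48 h on collagen I, were exposed in duplicate for 48 h in serum-free induction medium to eight half-log concentrations up to 100 uM in 0.5% DMSO. MMP3 mRNA was quantified by TaqMan qRT-PCR, normalised to ACTB, GAPDH and POLR2A.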

[17] = read-out: Paternally Expressed 10 (PEG10), PEG10 (gene 23089); test: LTEA_HepaRG_PEG10: Life Technologies and Expression Analysis (LTEA) Assay for Paternally Expressed 10 (PEG10) using HepaRG (AID 2283520);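 on AC50: PEG10 transcript by qRT-PCR normalised to ACTB GAPDH and POLR2A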
In short: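 Chemicals tested on HepaRG cells for 48 h, highest concentration 100 uM. PEG10 expression assessed by qRT-PCR relative to DMSO control.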

[18] = read-out: Nuclear factor NF-kappa-B p105 subunit (Homo sapiens) (UniProt P19838); test: LTEA_HepaRG_NFKB1: Life Technologies and Expression Analysis (LTEA) Assay for Nuclear Factor Kappa B Subunit 1 (NFKB1) using HepaRG (AID 2283521)
In short: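 Differentiated human HepaRG cells were exposed for 48 h in serum-free induction medium to eight concentrations (top 100 uM, half-log steps, 0.5% DMSO), in duplicate. NFKB1 mRNA was measured by TaqMan qRT-PCR, normalized to ACTB/GAPDH/POLR2A, and fitted bidirectionally against DMSO.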

Measured: AC50

Nuclear factor NF-kappa-B p105 subunit (Homo sapiens), sequence (P19838 whole entry, looked up): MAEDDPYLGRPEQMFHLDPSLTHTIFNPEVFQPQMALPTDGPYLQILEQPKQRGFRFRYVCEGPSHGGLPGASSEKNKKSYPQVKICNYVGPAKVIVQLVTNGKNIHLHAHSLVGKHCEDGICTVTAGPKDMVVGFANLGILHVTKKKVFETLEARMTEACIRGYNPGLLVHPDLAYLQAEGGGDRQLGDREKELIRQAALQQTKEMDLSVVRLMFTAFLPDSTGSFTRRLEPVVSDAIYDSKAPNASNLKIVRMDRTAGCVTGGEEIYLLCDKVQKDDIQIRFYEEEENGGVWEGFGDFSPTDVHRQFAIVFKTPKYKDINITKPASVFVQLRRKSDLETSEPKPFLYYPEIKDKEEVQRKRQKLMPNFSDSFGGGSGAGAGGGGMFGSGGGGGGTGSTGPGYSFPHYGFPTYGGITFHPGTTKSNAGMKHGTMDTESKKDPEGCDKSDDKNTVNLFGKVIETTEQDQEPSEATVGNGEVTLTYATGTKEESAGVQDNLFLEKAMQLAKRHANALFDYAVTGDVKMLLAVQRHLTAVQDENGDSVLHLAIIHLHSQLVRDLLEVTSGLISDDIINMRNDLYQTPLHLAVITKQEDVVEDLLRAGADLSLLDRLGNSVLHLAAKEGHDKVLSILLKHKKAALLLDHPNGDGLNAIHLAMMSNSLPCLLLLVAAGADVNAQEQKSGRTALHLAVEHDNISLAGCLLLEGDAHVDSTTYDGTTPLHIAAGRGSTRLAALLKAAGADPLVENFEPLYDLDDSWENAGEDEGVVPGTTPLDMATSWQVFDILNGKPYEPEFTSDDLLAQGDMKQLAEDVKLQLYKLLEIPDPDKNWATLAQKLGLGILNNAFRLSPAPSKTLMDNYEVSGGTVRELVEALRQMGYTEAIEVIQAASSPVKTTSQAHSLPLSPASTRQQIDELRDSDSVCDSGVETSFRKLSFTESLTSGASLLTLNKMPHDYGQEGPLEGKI
Hypoxia-inducible factor 1-alpha (Homo sapiens), sequence (Q16665 whole entry, looked up): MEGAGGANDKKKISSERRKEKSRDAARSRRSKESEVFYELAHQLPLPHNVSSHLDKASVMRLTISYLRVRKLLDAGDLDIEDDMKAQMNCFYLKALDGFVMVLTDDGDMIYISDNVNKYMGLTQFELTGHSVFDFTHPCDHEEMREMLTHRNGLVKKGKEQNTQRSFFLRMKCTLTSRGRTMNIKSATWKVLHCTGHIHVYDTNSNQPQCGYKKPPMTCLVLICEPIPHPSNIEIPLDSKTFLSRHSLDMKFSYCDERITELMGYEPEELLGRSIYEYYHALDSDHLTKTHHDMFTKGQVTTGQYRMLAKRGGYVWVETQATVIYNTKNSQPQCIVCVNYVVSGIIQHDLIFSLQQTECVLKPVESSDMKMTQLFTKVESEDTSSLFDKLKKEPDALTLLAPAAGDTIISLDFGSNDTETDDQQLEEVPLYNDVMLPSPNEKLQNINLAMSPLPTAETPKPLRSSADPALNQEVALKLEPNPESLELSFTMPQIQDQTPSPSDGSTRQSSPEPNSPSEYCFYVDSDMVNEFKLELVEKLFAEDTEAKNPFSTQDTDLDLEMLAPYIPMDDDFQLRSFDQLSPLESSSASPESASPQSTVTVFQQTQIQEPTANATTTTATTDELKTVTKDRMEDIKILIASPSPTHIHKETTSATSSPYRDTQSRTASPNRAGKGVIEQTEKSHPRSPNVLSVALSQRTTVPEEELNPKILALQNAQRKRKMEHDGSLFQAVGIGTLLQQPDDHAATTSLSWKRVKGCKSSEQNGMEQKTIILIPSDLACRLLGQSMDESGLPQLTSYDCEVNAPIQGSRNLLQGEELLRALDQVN

CC(O)CC(C)(C)O (configuration not stated)
inactive: all assays above

Oc1ccc2ccccc2c1
not listed: [15]
inactive: all other assays above

OCCO
inactive: all assays above

CC[C@H](NC(=O)c1cc(F)ccc1NS(=O)(=O)c1cccc2cccnc12)c1ccccc1
active: [1] 12.2 µM | [3] 37.6 µM | [4] 12.4 µM | [8] 38.6 µM | [12] 20.1 µM | [14] 47.8 µM | [17] 19.1 µM
inactive: all other assays above

CCCCCCCCOC(=O)c1cc(O)c(O)c(O)c1
active: [7] 50 µM | [10] 27.1 µM
not listed: [15]
inactive: all other assays above

CCCCCCCCOc1ccc(C(=O)c2ccccc2)c(O)c1
inactive: all assays above

Oc1ccccc1
not listed: [18]
inactive: all other assays above

CC(=O)N1CCN(c2ccc(OC[C@H]3CO[C@](Cn4ccnc4)(c4ccc(Cl)cc4Cl)O3)cc2)CC1
inactive: [18]
active: [1] 79.5 µM | [3] 12.4 µM | [4] 12.4 µM | [5] 26.6 µM | [6] 15.1 µM | [7] 31.2 µM | [8] 13.9 µM | [10] 12.2 µM | [11] 50 µM | [12] 18.3 µM | [13] 86.3 µM | [14] 13.3 µM | MYC, MYC (gene 4609) 15.4 µM | [16] 24 µM | [17] 42.5 µM

O=C1O[C@H]([C@@H](O)CO)C(O)=C1O
not listed: [10] | [11] | [18]
inactive: all other assays above

CN(C[C@@H](CC[N+]12CCC(C3CCCCC3)(CC1)CC2)c1ccc(Cl)c(Cl)c1)C(=O)c1cc(C(F)(F)F)cc(C(F)(F)F)c1
active: [1] 71.9 µM | [2] 50 µM | [3] 67.4 µM | HGF (gene 3082) 20 µM | [4] 24.1 µM | [5] 12.2 µM | [6] 13.9 µM | [7] 75.6 µM | [8] 78 µM | [9] 15.8 µM | [10] 26.4 µM | [11] 88.5 µM | [12] 15.8 µM | [13] 36 µM | [14] 12.7 µM | MYC, MYC (gene 4609) 87.2 µM | [17] 28.7 µM | [18] 89.7 µM
inactive: [16]

Cc1cn([C@H]2C[C@H](N=[N+]=[N-])[C@@H](CO)O2)c(=O)[nH]c1=O
not listed: [2] | [15]
inactive: all other assays above

Cc1cc2c(cc1C(F)(F)F)N(C(=O)Nc1ccc(Oc3cccnc3C)nc1)CC2
active: [1] 80.9 µM | [2] 11.3 µM | [3] 29.2 µM | [12] 46 µM | [13] 80.4 µM | [14] 46 µM | [15] 26.8 µM
inactive: all other assays above
